EWS-Fli block = EWS/Fli-driven NR0B1 reporter inhibitors, primary screen, A673 cells, NR0B1 luciferase, luminescence, MLPCN library; viability-normalised; inhibition, % at 12.6 µM; 350,000 compounds, 0.67% hits;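 active = mean inhibition of at least 50% after viability correction, with every replicate also passing that limit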;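 note: firefly luciferase signal divided by Alamar Blue viability fluorescence both relative to DMSO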
LGR2 inh = inhibitors of bursicon-induced LGR2 CRE-luciferase signal, primary screen, cell-based, HEK293, CRE-luciferase reporter, bursicon stimulation; inhibition, % at 9.99 µM; bursicon-stimulated, 4 h; AID 720647, 2013; Drosophila bursicon receptor LGR2 (rickets); 380,000 compounds, 0.35% hits;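 active = drop in luminescence signal, shown as inhibition above about 50% in the replicate tests, limit read from the data, passing the limit was not always enough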;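 note: agonist challenge used bursicon conditioned medium at about half maximal strength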
LMP1 NFkB inh = EBV LMP1-driven NF-kappaB luciferase reporter inhibitors, primary screen, cell-based, luminescence, single point; LMP1-induced NF-kappaB luciferase reporter cells; AID 504558, 2011; 350,000 compounds, 0.69% hits; inhibition, % at 12.5 µM; in the data active = inhibition above about 41%;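 note: 0% = neutral control wells and 100% = reference inhibitor control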
TROY NFkB inh = inhibitors of TROY-driven NF-kB signaling, primary screen, Q293 LMP1-TROYcd cells, NF-kB luciferase, uHTS. 360,000 compounds, 0.98% hits. inhibition, % at 10 µM. AID 1347056, 2019. Q293 LMP1-TROYcd NF-kB luciferase reporter, 4 h;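 active = compounds whose plate-normalised and pattern-corrected inhibition of the luciferase reporter signal at the single screening dose is 50% or more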
TWEAK-Fn14 inh = inhibitors of TWEAK-Fn14 signaling, primary screen, luciferase reporter cells, uHTS; TWEAK-stimulated Fn14 reporter cells, luciferase luminescence, 8 h; inhibition, % at 10 µM; 360,000 compounds, 2% hits; AID 1159606, 2016; in the data active = inhibition above about 50%
* marks the source's active call; other numbers are inactive results; ? = inconclusive; nt = no result given. Sampled rows, rich in hits. Any-hit rate of the full collection: about 2.5%.

SMILES | EWS-Fli block | LGR2 inh | LMP1 NFkB inh | TROY NFkB inh | TWEAK-Fn14 inh
COCC#Cc1cnc2c(c1)C(=O)N([C@@H](C)CO)C[C@H](C)[C@H](CN(C)C(C)=O)O2 | -4 | 26 | nt | nt | nt
O=C1c2cc(Cl)ccc2-c2c(O)cc(Cl)cc21 | -5 | -5 | -12 | 39 | 54*
CO[C@@H]1CN(C)C(=O)c2cc(NC(=O)C3CC3)ccc2OC[C@@H](C)N(C(=O)c2ccccn2)C[C@H]1C | -1 | 5 | nt | nt | nt
Cc1ccc2c(c1)[C@H]1[C@H](CO2)[C@H](c2ccccc2)[C@]2(C)C(=O)Nc3cc(F)c(F)cc3C(=O)N12 | 59* | 19 | 19 | 7 | 20
COc1ccc(/C=N/NC(=O)c2nc(-c3ccccc3)cc(-c3ccccc3)n2)cc1O | nt | 14 | -12 | -31 | 54*
C[C@@H]1CN([C@H](C)CO)C(=O)Cc2cc(NC(=O)Nc3ccc(F)cc3)ccc2O[C@@H]1CN(C)S(=O)(=O)c1ccc(F)cc1 | 35 | -3 | nt | nt | nt
CN(C)S(=O)(=O)c1cccc(NC(=S)Nc2cccc3cnccc23)c1 | -24 | 19 | 21 | 44 | 73*
COc1cc(OC)cc(C(=O)N[C@H](C(=O)OCC(=O)c2ccc(C)c([N+](=O)[O-])c2)C(C)C)c1 | -6 | 14 | 84* | -6 | -9
Cc1cc(Br)cn2c(Cc3cccc(Cl)c3)c(-c3ccco3)nc12 | 2 | 14 | nt | 3 | 68*
CCN1[C@@H]2Cn3c(ccc(C4=CCCCC4)c3=O)[C@H]1[C@@H](C(=O)NCCOC)[C@@H]2CO | 2 | -18 | nt | nt | nt
O=C1C=Cc2cccc3ccc(O)c1c23 | -9 | 15 | 44* | 18 | 12
CC1(C)CC(N2CCC(=O)N(C3CC(C)(C)NC(C)(C)C3)C2)CC(C)(C)N1 | nt | nt | 2 | nt | 80*
Cc1ccc(S(=O)(=O)N[C@@H]2CC[C@@H](CC(=O)N3CCN(c4ccccc4)CC3)O[C@H]2CO)cc1 | -5 | 2 | nt | nt | nt
COc1cc(SC)ccc1C(=O)Nc1nccs1 | 39 | 36 | 2 | 31 | 63*
CN(C)CC(=O)N1[C@H](C#N)[C@H](c2ccccc2-c2cccc(C(=O)N(C)C)c2)[C@H]1CO | -1 | -3 | nt | nt | nt
NNc1nc2ccccc2c(=O)n1Cc1ccccc1 | -51 | -36 | -9 | -53 | 74*
Nc1nnnn1/N=C/C(Br)=C/c1ccccc1 | nt | nt | 22 | 11 | 75*
COCCNC(=O)C[C@@H]1C=C[C@H](NS(=O)(=O)c2ccc(C)cc2)[C@@H](CO)O1 | -1 | -10 | nt | nt | nt
CC(/C=N/N1CCN(c2ccc(C)cc2)CC1)=C\c1ccccc1 | nt | 0 | 11 | 7 | -1
c1ccc(-n2ncc3c(NCCCN4CCOCC4)ncnc32)cc1 | nt | nt | -21 | -72 | -2
Cc1ccc(S(=O)(=O)N(C)C[C@@H]2OCCCC[C@@H](C)Oc3ccc(NC(=O)c4ccncc4)cc3C(=O)N([C@@H](C)CO)C[C@H]2C)cc1 | -8 | -5 | nt | nt | nt
COc1ccc(S(=O)(=O)Nc2ccc3c(c2)C(=O)N([C@@H](C)CO)C[C@@H](C)[C@H](CN(C)S(=O)(=O)c2ccc(C)cc2)OCCCC[C@@H](C)O3)cc1 | 9 | -3 | nt | nt | nt
COc1ccccc1CNC(=O)C[C@H]1CC[C@H]2[C@@H](COC[C@@H](O)CN2C(=O)Nc2ccc(Cl)cc2)O1 | -55 | -2 | nt | nt | nt
CCCn1cc(SCC(=O)NCC2CCCO2)c2ccccc21 (configuration not stated) | -24 | -30 | -8 | -40 | 0
C[C@@H]1CN([C@H](C)CO)S(=O)(=O)c2ccc(C#CC3CCCC3)cc2O[C@H]1CN(C)Cc1cncnc1 | 20 | -21 | nt | nt | nt
SMILES | EWS-Fli block | LGR2 inh | LMP1 NFkB inh | TROY NFkB inh | TWEAK-Fn14 inh
COc1ccc2c3c(n(C)c2c1)[C@@H](CO)N(C(C)=O)CC31CN(C(=O)c2cnccn2)C1 | 6 | -4 | nt | nt | nt
COc1ccccc1C(=O)NCCNc1nc2cc(C)cc(C)c2cc1C#N | 2 | 4 | -8 | -1 | -16
COc1ccc(CNC(=S)Nc2ccc(Br)cc2)cc1 | 0 | 5 | -8 | 21 | 64*
COc1cc(C(=O)N/N=c2/sc3ccccc3n2C)cc(OC)c1OC | 8 | 6 | -7 | 4 | -4
O=[N+]([O-])c1ccc(N2CCN(Cc3ccccc3)CC2)s1 | 7 | -9 | -2 | -7 | 12
O=C(C1=C(c2ccccc2)C(=O)c2ccccc2C1=O)c1ccccc1 | 61* | nt | 90* | 62* | 97*
Cc1ccc2nc(Cl)c(/C=N/Nc3ccc(C(=O)O)cc3)cc2c1 | 0 | -71 | -7 | 26 | 51*
CC(C)NC(=O)N(C)C[C@H]1Oc2c(NS(=O)(=O)c3ccc(F)cc3)cccc2C(=O)N([C@H](C)CO)C[C@H]1C | -6 | 2 | nt | nt | nt
O=C(CNC(=O)c1cccs1)OCc1ccc(Br)cc1 | -1 | -1 | 10 | 0 | 0
Cc1ccc2nc(C(F)(F)F)c(C#N)c(N)c2c1 | 11 | 65* | -33 | 53* | 64*
Cc1ccc(-c2nc(N)sc2C)cc1 | -19 | -20 | -3 | 88* | -5
CC(C)CCCCCCCCCCCCC(=O)NCC(=O)NC1C(O)C(O)C(Nc2ncnc3nc[nH]c23)OC1C(O)CO (configuration not stated) | nt | nt | 88* | 72* | 97*
O=C(COc1ccccc1)Nc1cccc(-c2nnc(-c3ccccc3)o2)c1 | nt | nt | -9 | -1 | 37
C[C@H](CO)N1C[C@H](C)[C@H](CN(C)Cc2cccc(C(=O)O)c2)OCc2cnnn2CCCC1=O | 1 | -3 | nt | nt | nt
Cc1nc(N2CCN(c3ccccc3)CC2)[nH]c(=O)c1CCC(C)C | 5 | 14 | 0 | 2 | 60*
C=CS(=O)(=O)c1ccc(Oc2ccc(S(=O)(=O)C=C)cc2)cc1 | 53* | 102* | ? | 63* | 102*
CCCNC(=O)C[C@H]1CC[C@H]2[C@@H](COC[C@@H](O)CN2C(=O)c2ccccn2)O1 | -2 | 0 | nt | nt | nt
Cc1cc2c(c(/C=C/C(=O)c3ccccc3)c1)OC1(C=C2)Oc2ccccc2C(=O)N1C (configuration not stated) | 43 | 50* | -40 | 17 | 69*
CCOc1ccc(C=NNC(=O)c2ccc(-n3cnnn3)cc2)cc1 | -8 | 28 | 10 | 13 | 56*
Cc1sc2ncnc(SC(C)C(=O)N3c4ccccc4Sc4ccccc43)c2c1C (configuration not stated) | 90* | 11 | 12 | 3 | -5
CN(c1ccccc1)c1ccc(/C=C(/CCC(=O)O)c2nc3ccccc3s2)cc1[N+](=O)[O-] | -4 | 18 | 5 | 57* | 42
C/C(=N\NC(=O)c1n[nH]c2c1CCC2)c1ccco1 | 24 | 41 | 36 | -17 | 59*
O=C(c1cccc(Cl)c1)N1CCN(c2ccccn2)CC1 | nt | nt | -4 | -16 | 7
O=C1C(=Cc2ccc(F)cc2)CCc2ccccc21 | -66 | -13 | nt | 27 | 70*
O=[N+]([O-])c1ccccc1N/N=C\c1ccccc1Cl | nt | nt | -42 | -77 | -34

Screening results deposited in PubChem by several laboratories.
